Where a chain is given by its changes, count along the chain named.

These results are taken from publication PMC5700166.

Assay in all cases: protein-binding microarray (PBM); PBM: ~300 nM protein, 6 mM HEPES pH 7.8, 80 mM KCl, 0.5 mM EDTA, 0.5 mM EGTA, 6% glycerol, 35 ng/ul poly-dIdC, 1% milk, 1 h, room temperature; Ap Aiptasia and Nv Nematostella (sea anemones) / Co Capsaspora / Aq Amphimedon (sponge) / Dm Drosophila / Hu human; RHD is the Rel homology domain; high values mean tight binding
What all share (conditions): dsDNA, one strand shown

One assay addresses T1, GST-Ap-NF-kB RHD (Exaiptasia pallida (Aiptasia), UniProt A0A913YAJ5 2-422).
T1 sequence: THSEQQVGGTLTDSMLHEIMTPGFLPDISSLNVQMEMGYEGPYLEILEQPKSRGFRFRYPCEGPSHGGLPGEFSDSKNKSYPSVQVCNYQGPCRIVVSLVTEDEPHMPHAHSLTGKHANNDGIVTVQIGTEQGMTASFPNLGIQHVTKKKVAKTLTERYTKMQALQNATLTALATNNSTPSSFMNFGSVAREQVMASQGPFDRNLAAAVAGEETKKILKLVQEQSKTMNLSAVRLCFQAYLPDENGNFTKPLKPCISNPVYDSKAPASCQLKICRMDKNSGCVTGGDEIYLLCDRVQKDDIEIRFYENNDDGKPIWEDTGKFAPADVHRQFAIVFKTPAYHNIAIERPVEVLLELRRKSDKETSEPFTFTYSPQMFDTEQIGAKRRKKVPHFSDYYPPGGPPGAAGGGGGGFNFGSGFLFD

Assay [1] has as its target T2, GST-Nv-NF-kB (Cys allele) (Nematostella vectensis, UniProt E5G601 2-411).
T2 sequence: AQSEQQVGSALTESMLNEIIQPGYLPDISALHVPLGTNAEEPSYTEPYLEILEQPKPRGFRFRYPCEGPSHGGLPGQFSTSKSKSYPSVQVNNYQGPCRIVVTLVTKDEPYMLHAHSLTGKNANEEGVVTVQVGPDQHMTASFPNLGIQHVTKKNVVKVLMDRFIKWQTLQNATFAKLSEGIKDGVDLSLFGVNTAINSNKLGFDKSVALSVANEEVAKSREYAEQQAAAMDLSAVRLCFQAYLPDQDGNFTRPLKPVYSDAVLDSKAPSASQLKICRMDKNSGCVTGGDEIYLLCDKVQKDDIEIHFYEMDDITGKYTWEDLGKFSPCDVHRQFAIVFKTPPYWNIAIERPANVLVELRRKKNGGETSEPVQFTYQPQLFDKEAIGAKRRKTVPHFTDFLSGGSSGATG

Assay [2] addresses T3, GST-Nv-NF-kB (Ser allele) (Nematostella vectensis, UniProt A7UNT2 2-411).
T3 sequence: T2 sequence with Q21R, C66S, S207N, E215Q, V217A, E225K, A268E, D399E

The target of the next assay is T4, GST-Co-NF-kB (Capsaspora owczarzaki, UniProt F1ARL5 200-546).
T4 sequence: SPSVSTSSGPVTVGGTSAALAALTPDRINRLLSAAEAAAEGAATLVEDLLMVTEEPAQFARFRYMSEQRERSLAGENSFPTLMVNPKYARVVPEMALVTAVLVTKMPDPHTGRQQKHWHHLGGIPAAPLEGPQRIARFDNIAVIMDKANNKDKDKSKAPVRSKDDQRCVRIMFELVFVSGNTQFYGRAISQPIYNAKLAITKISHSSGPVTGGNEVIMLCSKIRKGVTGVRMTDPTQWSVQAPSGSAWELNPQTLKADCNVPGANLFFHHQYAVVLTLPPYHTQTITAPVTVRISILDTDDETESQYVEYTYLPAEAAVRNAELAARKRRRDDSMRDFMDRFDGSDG

The target in another assay is T5, GST-Dm-Relish (Drosophila melanogaster, UniProt Q94527 99-473).
T5 sequence: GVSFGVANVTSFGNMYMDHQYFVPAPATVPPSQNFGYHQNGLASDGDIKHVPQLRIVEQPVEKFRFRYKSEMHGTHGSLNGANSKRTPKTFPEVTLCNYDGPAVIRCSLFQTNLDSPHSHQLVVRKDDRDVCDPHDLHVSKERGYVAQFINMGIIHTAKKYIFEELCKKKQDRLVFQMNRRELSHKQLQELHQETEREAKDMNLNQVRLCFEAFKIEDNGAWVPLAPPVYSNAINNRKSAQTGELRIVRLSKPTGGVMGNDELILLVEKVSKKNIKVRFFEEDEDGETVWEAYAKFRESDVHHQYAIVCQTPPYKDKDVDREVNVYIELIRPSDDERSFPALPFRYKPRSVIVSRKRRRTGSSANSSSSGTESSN

A further assay addresses T6, GST-Aq-NF-kB (Amphimedon queenslandica, UniProt A9Y5G7 2-389).
T6 sequence: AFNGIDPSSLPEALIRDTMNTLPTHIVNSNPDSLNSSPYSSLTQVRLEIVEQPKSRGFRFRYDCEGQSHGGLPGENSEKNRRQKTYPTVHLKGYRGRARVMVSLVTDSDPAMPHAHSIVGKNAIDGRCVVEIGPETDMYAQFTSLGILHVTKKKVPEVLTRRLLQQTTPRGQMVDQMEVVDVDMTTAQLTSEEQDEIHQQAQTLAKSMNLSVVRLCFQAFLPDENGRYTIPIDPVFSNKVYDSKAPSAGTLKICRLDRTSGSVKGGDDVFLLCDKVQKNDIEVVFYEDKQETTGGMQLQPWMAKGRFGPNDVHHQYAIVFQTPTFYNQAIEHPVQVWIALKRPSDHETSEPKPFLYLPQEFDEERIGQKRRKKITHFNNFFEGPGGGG

The next assay deals with GST-Hu-p50 (Homo sapiens, UniProt P19838 7-356).
GST-Hu-p50, sequence (P19838 7-356): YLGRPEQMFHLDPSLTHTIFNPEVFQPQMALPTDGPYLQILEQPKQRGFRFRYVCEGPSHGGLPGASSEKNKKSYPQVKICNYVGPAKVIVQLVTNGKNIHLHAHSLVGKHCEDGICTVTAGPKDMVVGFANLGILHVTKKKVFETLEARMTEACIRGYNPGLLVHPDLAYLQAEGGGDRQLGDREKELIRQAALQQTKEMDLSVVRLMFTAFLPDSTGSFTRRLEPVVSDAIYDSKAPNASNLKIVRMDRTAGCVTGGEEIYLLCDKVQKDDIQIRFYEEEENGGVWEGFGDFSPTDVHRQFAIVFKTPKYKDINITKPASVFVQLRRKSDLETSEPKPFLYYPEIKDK

As for “CCGATTAACATCAGAATTCCCCATGATGTTAATCGGGTCTTGATTCGCTTGACGCTGCTG”, the binding signal with GST-Ap-NF-kB RHD is 8.83 z-score; in assay [1], 10.3 z-score; in assay [2] it was 9.9 z-score; with GST-Co-NF-kB, 7.04 z-score; with GST-Dm-Relish, 6.72 z-score; with GST-Aq-NF-kB, 6.99 z-score. Besides, the binding signal with GST-Hu-p50 was 6.62 z-score.
As for “CCGATTAACATCACGGGTTTTCCTGATGTTAATCGGGTCTTGATTCGCTTGACGCTGCTG”, the binding signal in the assay with GST-Ap-NF-kB RHD was determined as 2.91 z-score; in assay [1], 2.73 z-score; in assay [2], 1.9 z-score; with GST-Co-NF-kB, 1.18 z-score; with GST-Dm-Relish, 4.43 z-score; with GST-Aq-NF-kB, 4.99 z-score. Besides, the binding signal with GST-Hu-p50 was found to be 2.29 z-score.
For “CCGATTAACATCAAGGAACTCCCTGATGTTAATCGGGTCTTGATTCGCTTGACGCTGCTG”, the binding signal in the assay with GST-Ap-NF-kB RHD was 3.98 z-score; in assay [1], 3.82 z-score; in assay [2], 2.62 z-score; with GST-Co-NF-kB it was 1.49 z-score; in the assay with GST-Dm-Relish, 5.06 z-score; with GST-Aq-NF-kB, 5.06 z-score. Also, the binding signal with GST-Hu-p50 came to 3.54 z-score.
Take “CCGATTAACATCAATTCCCCCCATGATGTTAATCGGGTCTTGATTCGCTTGACGCTGCTG”: the binding signal in the assay with GST-Ap-NF-kB RHD came to 7.01 z-score; in assay [1], 7.06 z-score; in assay [2], 6.97 z-score; with GST-Co-NF-kB, 9.55 z-score; with GST-Dm-Relish, 4.89 z-score; with GST-Aq-NF-kB, 5.8 z-score. Moreover, the binding signal in the assay with GST-Hu-p50 stood at 6.18 z-score.
“CCGATTAACATCAAAATACTCCCTGATGTTAATCGGGTCTTGATTCGCTTGACGCTGCTG”: the binding signal in the assay with GST-Ap-NF-kB RHD was found to be 5.1 z-score; in assay [1], 4.6 z-score; in assay [2], 4.49 z-score; with GST-Co-NF-kB, 2.79 z-score; with GST-Dm-Relish, 1.83 z-score; in the assay with GST-Aq-NF-kB it was 4.2 z-score. Also, the binding signal with GST-Hu-p50 was determined as 3.64 z-score.
“CCGATTAACATCAAAAATTCCCCTGATGTTAATCGGGTCTTGATTCGCTTGACGCTGCTG”: the binding signal with GST-Ap-NF-kB RHD was determined as 10.4 z-score; in assay [1] it was 12.8 z-score; in assay [2] it was 14 z-score; in the assay with GST-Co-NF-kB, 9.75 z-score; with GST-Dm-Relish, 9.69 z-score; in the assay with GST-Aq-NF-kB, 9.6 z-score. Besides, the binding signal with GST-Hu-p50 was determined as 7.99 z-score.
On to “CCGATTAACATCACGTGATTCCCTGATGTTAATCGGGTCTTGATTCGCTTGACGCTGCTG”, for which the binding signal in the assay with GST-Ap-NF-kB RHD was found to be 2.22 z-score; in assay [1] it was 2.38 z-score; in assay [2], 2.58 z-score; in the assay with GST-Co-NF-kB, 1.63 z-score; in the assay with GST-Dm-Relish it was 8.61 z-score; in the assay with GST-Aq-NF-kB it was 3.33 z-score. In the assay with GST-Hu-p50, this sequence showed a binding signal of 1.11 z-score.
For the sequence “CCGATTAACATCAGGGGGTTTTATGATGTTAATCGGGTCTTGATTCGCTTGACGCTGCTG”, the binding signal in the assay with GST-Ap-NF-kB RHD amounted to 9.65 z-score; in assay [1], 9.57 z-score; in assay [2], 10.2 z-score; in the assay with GST-Co-NF-kB, 3.52 z-score; with GST-Dm-Relish, 10 z-score; with GST-Aq-NF-kB, 8.21 z-score. This sequence displayed a binding signal with GST-Hu-p50 of 7.82 z-score.
As for “CCGATTAACATCATTAGGGGAAGTGATGTTAATCGGGTCTTGATTCGCTTGACGCTGCTG”, the binding signal was 4.61 z-score with GST-Ap-NF-kB RHD; 5.4 z-score in assay [1]; 7.61 z-score in assay [2]; 3.41 z-score in the assay with GST-Co-NF-kB; 2.36 z-score with GST-Dm-Relish; 4.57 z-score with GST-Aq-NF-kB. In addition, the binding signal in the assay with GST-Hu-p50 amounted to 5.39 z-score.
Regarding “CCGATTAACATCAGGGGAATACATGATGTTAATCGGGTCTTGATTCGCTTGACGCTGCTG”, the binding signal with GST-Ap-NF-kB RHD was 6.98 z-score; in assay [1], 8.02 z-score; in assay [2] it was 7.97 z-score; in the assay with GST-Co-NF-kB, 6.18 z-score; in the assay with GST-Dm-Relish it was 6.02 z-score; with GST-Aq-NF-kB it was 5.87 z-score. The binding signal with GST-Hu-p50 came out at 5.42 z-score.
“CCGATTAACATCAAGGGGAATCCTGATGTTAATCGGGTCTTGATTCGCTTGACGCTGCTG”: the binding signal with GST-Ap-NF-kB RHD worked out at 9.67 z-score; in assay [1], 11 z-score; in assay [2] it was 10 z-score; with GST-Co-NF-kB, 5.17 z-score; with GST-Dm-Relish, 9.09 z-score; with GST-Aq-NF-kB, 7.69 z-score. Moreover, the binding signal with GST-Hu-p50 amounted to 6.99 z-score.
Turning to “CCGATTAACATCAAATATCCCCCTGATGTTAATCGGGTCTTGATTCGCTTGACGCTGCTG”, the binding signal with GST-Ap-NF-kB RHD came to 8.79 z-score; in assay [1], 8.51 z-score; in assay [2], 8.83 z-score; in the assay with GST-Co-NF-kB, 8.39 z-score; with GST-Dm-Relish it was 7.63 z-score; with GST-Aq-NF-kB, 6.9 z-score. In the assay with GST-Hu-p50, this sequence came in with a binding signal of 6.58 z-score.
